# Test results as given in PubChem BioAssay (NCATS).
# Activity calls are given as the source filed them. The call rests on the fitted dose curve; in most records, active means well fitted curve in the direction sought with a large enough effect; inactive means no such curve, though single readings can be large or run the other way.
# Test: qHTS for small molecule inhibitors of Yes1 kinase: Counter Assay (AID 686950);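 further: no kinase present so only ADP-Glo detection of a fixed ADP amount is tested; luminescence from ADP-Glo reporting ADP in a fixed ATP and ADP mixture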
# Conditions: series mostly up to 76.9 µM
# Description: The Src family of non-receptor protein tyrosine kinases contains nine members, including Yes1, Src, Fyn, Lyn, and […]. These kinases have important roles in a variety of cellular functions, such as cell proliferation, survival, and differentiation. Src, the most well characterized member of this family, has been previously identified as a proto-oncogene. […] In melanoma, it has been shown that Yes1, and not other family members, such as Src, is functionally involved in the malignant phenotype. Additionally, a recent study examining the downregulation of Yes1 by shRNA found significant effects on cell survival/growth for basal-like and Her2-positive breast cancers. Despite the potential for Yes1 to be a target for the above-described cancers, there are very few reports on the identification of potent and selective inhibitors of Yes1 kinase. Antagonists of Yes1 would further elucidate Yes1 biology and help to confirm whether Yes1 is a viable target for therapeutic intervention in a variety of cancers.
# A compound that inhibits Yes1 could be important for the treatment of various cancers in which Yes1 is highly expressed and can also be used as a tool compound to help further elucidate Yes1 biology. To that end, we have developed a sensitive HTS biochemical assay for Yes1 activity. This assay was screened against several small compound libraries to look for modulators of activity. The cherrypicked compounds were screened against this counter assay, which evaluates whether the compounds have any effect on the ADP-Glo detection kit. Compounds that show inhibition in this assay have interference with the detection system. Inactivity is the desired output for this assay.
# NIH Molecular Libraries Probe Production Centers Network [MLPCN]
# NIH Chemical Genomics Center [NCGC]
# Two microliter of buffer (columns 1-48) are dispensed into Greiner, white solid-bottom 1536-well assay plates. Compounds (23 nL) are then transferred via Kalypsys pin tool equipped with 1536-pin array (10 nL slotted pins, V&P Scientific, San Diego, CA). The library compounds are in columns 5-48 and columns 1-4 serve as controls with DMSO. Following addition of compound and a 20 minute incubation, 1 uL of substrate/product mix (ATP and ADP from Sigma-Aldrich, St. Louis, MO) is added to columns 1, 2, 5-48 and 1 uL of substrate (ATP) is added to columns 3-4, and the plate is incubated for 60 minutes at room temperature. The amount of ADP is then quantified by the ADP-Glo Kit (Promega, Madison, WI). First, 2 uL of the first kit reagent is added, and the reaction is incubated for 45 minutes; then, 4 uL of the second kit reagent are added and the reaction is incubated for 30 minutes at which time the luminescence is read on a Viewlux plate reader (Perkin-Elmer, Waltham, MA). The final concentration of reagents in the reaction are 0.08 mM ATP and 0.02 mM ADP (or 0.1 mM ATP in the no ADP control columns), 100 uM EGTA, 10 mM MgCl2, 50 mM Tris pH 7.5, 1 mM DTT, 150 mM NaCl, 0.01% Brij-35, and 5% glycerol. Data are normalized to DMSO-treated control columns with ATP and […] (maximum signal) and with just ATP (minimum signal).
row,SMILES,outcome
1,C[C@@]12O[C@@H](C[C@]1(O)CO)n1c3ccccc3c3c4c(c5c6ccccc6n2c5c31)CNC4=O,inactive
2,CC(C)c1ccccc1Cc1cc(C(=O)Nc2ccc(S(=O)(=O)c3ccccc3C(C)(C)C)cc2)c(O)c(O)c1O,inactive
3,Clc1ccc2ncc(-c3cccc(NC4CNC4)n3)n2c1,inactive
4,CCCCc1nc2cc(C=CC(=O)NO)ccc2n1CCN(CC)CC,inactive
5,COCCn1c2c([n+](Cc3cnccn3)c1C)C(=O)c1ccccc1C2=O,inactive
6,CC(C)(C)c1cc(NC(=O)Nc2ccc(-c3cn4c(n3)sc3cc(OCCN5CCOCC5)ccc34)cc2)no1,inactive
7,N#Cc1c(O)c2c(-c3ccc(-c4ccccc4O)cc3)csc2[nH]c1=O,inactive
8,c1ccc2c(CCNc3ccc(Nc4ccncc4)cc3)c[nH]c2c1,inactive
9,COc1cccc2nc(-c3cccs3)nc(NN3C(=O)C=C(C)C3=O)c12,inactive
10,CC1(O)CC(c2nc(-c3ccc4ccc(-c5ccccc5)nc4c3)c3c(N)nccn23)C1 (stereo not given),inactive
11,O=C(O)c1ccc2cc(-c3ccc(O)c(C45CC6CC(CC(C6)C4)C5)c3)ccc2c1,inactive
12,CC(C)(C)c1cc(C(C)(C)C)c(NC(=O)c2c[nH]c3ccccc3c2=O)cc1O,inactive
13,CC(C)c1ccc(Cn2ccc3c4c(N)nc(NC5CC5)nc4ccc32)cc1,inactive
14,CCN(CC)CCCCNc1ncc2cc(-c3cc(OC)cc(OC)c3)c(NC(=O)NC(C)(C)C)nc2n1,inactive
15,COc1cc(OC2CCN(C)CC2)ccc1Nc1ncc2c(n1)n(C1CCCC1)c(=O)n2C,inactive
16,Cc1cnc(Nc2ccc(F)cc2Cl)nc1-c1c[nH]c(C(=O)N[C@H](CO)c2cccc(Cl)c2)c1,inactive
17,CC(NCc1ccc2c(c1)nc(NC(=O)c1ccc(-c3cn[nH]c3)s1)n2CC(C)(C)O)C(C)(C)C (stereo not given),inactive
18,NC(=O)c1c(OCc2c(F)cc(Br)cc2F)nsc1NC(=O)NCCCCN1CCCC1,inactive
19,CC(C)CC(=O)Nc1n[nH]c2c1CN(C(=O)C1CCN(C)CC1)C2(C)C,inactive
20,CN(C)CCCN=c1c2ccccc2n(C)c2[nH]c(=O)n(C)c(=O)c12,inactive

row,SMILES,outcome
1,Fc1cc(-c2cccc3ncc(-c4cnn(C5CCNCC5)c4)nc23)cc(F)c1CN1CCOCC1,inactive
2,COc1cc2ncnc(Nc3ccc(F)c(Cl)c3)c2cc1NC(=O)C=CCN1CCCCC1,inactive
3,Cc1cc(Nc2cc(N3CCN(C)CC3)nc(Sc3ccc(NC(=O)C4CC4)cc3)n2)n[nH]1,inactive
4,C1=CCOCc2cc(ccc2OCCN2CCCC2)Nc2nccc(n2)-c2cccc(c2)OCC1,inactive
5,Cc1cc(Nc2cc(NC(=O)c3c(Cl)cccc3Cl)ccn2)nc(N)n1,inactive
6,CCCCCN(CCC12CC3CC(CC(C3)C1)C2)C(=O)NCCCc1ccncc1,inactive
7,Nc1cc(C(F)(F)F)c(-c2cc(N3CCOCC3)nc(N3CCOCC3)n2)cn1,inactive
8,CC(C)(C)OC(=O)Nc1ccc(-c2cc(C(=O)NCCCCCCC(=O)NO)no2)cc1,inactive
9,Cc1ccc(S(=O)(=O)Nc2cc(Cl)ccc2C(=O)Nc2nc(-c3ccccc3)cs2)cc1,inactive
10,Cn1c(=O)n(-c2ccc(C(C)(C)C#N)cc2)c2c3cc(-c4cnc5ccccc5c4)ccc3ncc21,inactive
11,COc1cc(=C2C=c3ccccc3=N2)[nH]c1=Cc1[nH]c(C)cc1C,inactive
12,C#Cc1cccc(Nc2ncnc3cc(OC)c(OCCCCCCC(=O)NO)cc23)c1,inactive
13,C[C@@H](Oc1cc(-c2cnn(C3CCNCC3)c2)cnc1N)c1c(Cl)ccc(F)c1Cl,inactive
14,C[C@@H](Oc1cc(-n2cnc3ccc(CN4CCN(C)CC4)cc32)sc1C(N)=O)c1ccccc1C(F)(F)F,inactive
15,O=C(NCCS(=O)(=O)c1ccc(C(F)(F)F)cn1)c1ccc(Cl)cc1,inactive
16,Cc1cnc(-c2cnc(NCCNc3ccc(C#N)cn3)nc2-c2ccc(Cl)cc2Cl)[nH]1,inactive
17,Cn1c2cc(S(C)=O)sc2c2cnn(Cc3cccc(N)c3)c(=O)c21 (stereo not given),inactive
18,COc1cc(C(C)C)c2c(c1)S(=O)(=O)N(COc1cc(=O)n3cccc(OCCN4CCCCC4)c3n1)C2=O,inactive
19,CCCCN1CCC(CNC(=O)c2c3n(c4ccccc24)CCCO3)CC1,inactive
20,CN1CCN(c2ccc3nc(-c4c(N)c5c(F)cccc5[nH]c4=O)[nH]c3c2)CC1,inactive
